Calls of active or inactive are those of the source.
Legend:
[1] = test system: PRMT1 (protein arginine N-methyltransferase 1); experiment: PRMT1 binders on small-molecule microarrays, primary screen, biochemical, small-molecule microarray, 635 nm fluorescence (AID 1088); details: small-molecule microarray binding, higher = more signal;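 also: binding of Prmt1 protein to compounds spotted on small-molecule microarray slides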
[2] = yeast growth modulation, basal conditions, primary screen, YJM789 clinical isolate, OD600, 24 h (AID 1089);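 also: growth of clinical yeast isolate S. cerevisiae YJM 789 seeded 1000 cells per well; test concentration not given here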; details: S. cerevisiae YJM789 growth, higher = more signal, called active from +8 up or from −8 down
[3] = fission yeast growth modulation, primary screen, strain 972, OD600, 24 h, no modulator (AID 1090);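 also: basal condition with compound alone and no growth modifier present; test concentration not given here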; details: S. pombe 972 growth, higher = more signal, called active from +8 up or from −8 down
[4] = S. cerevisiae growth modulation with rapamycin, primary screen, strain BY4716, OD600, 96 h (AID 1091); details: higher = more signal, called active from +8 up or from −8 down; also: test concentration not given here
[5] = target: Torsin-1A-interacting protein 2 (Homo sapiens) (UniProt Q8NFQ8); experiment: LULL1 binders on small-molecule microarray, primary screen, cell lysate, human LULL1 lysate, 635/667 nm fluorescence (AID 1092); details: hLULL1 lysate binding, 635 nm fluorescence, higher = more signal;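 also: probe is lysate of COS7 cells overexpressing human LULL1; score merges per-feature 667 nm fluorescence with signal-to-noise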
[6] = E. coli growth modulation, two-sided OD650, primary screen, E. coli filamentation project, strain DRC41, 24 h (AID 1093); details: OD650, 24 h, higher = more signal, called active from +8 up or from −8 down;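 also: MC1000 strain lacking acrAB efflux and sulA so SOS filamentation is blocked; test concentration not given here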
[7] = small-molecule microarray binders of probe aLefty2, primary screen, biochemical, biotinylated probe, 635/667 nm fluorescence (AID 1094); details: higher = more signal;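 also: score merges spot fluorescence near 667 nm with spot signal-to-noise ratio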
[8] = test system: Noggin (protein binding on small-molecule microarray); experiment: Noggin binders on small-molecule microarray, primary screen, biochemical, 635/667 nm fluorescence (AID 1095); details: 635 nm fluorescence, higher = more signal;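 also: score merges 667 nm feature fluorescence with signal to noise over triplicate slides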
[9] = target: Neurogenic locus notch homolog protein 3 (Homo sapiens) (UniProt Q9UM47); experiment: NOTCH3 binders on small-molecule microarray, primary screen, biochemical, 635/667 nm fluorescence (AID 1096); details: NOTCH3 binding, 635 nm fluorescence, higher = more signal
[10] = small-molecule microarray binders of probe aEGFR, primary screen, biochemical, biotinylated probe, 635/667 nm fluorescence (AID 1097); details: higher = more signal;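 also: probe is a biotinylated anti-EGFR antibody binding compounds printed on slides; score combines fluorescence near 667 nm and signal to noise of each spot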
[11] = test system: Plasmodium falciparum Sir2 (PF13_0152, Sir2A); experiment: pfSir2 binders on small-molecule microarrays, primary screen, biochemical, small-molecule microarray, 635 nm fluorescence (AID 1098); details: small-molecule microarray binding, fluorescence 635 nm; higher = more signal;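 also: score merges spot fluorescence intensity with its signal-to-noise ratio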
[12] = small-molecule microarray binders of probe aDKK1, primary screen, biochemical, biotinylated probe, 635/667 nm fluorescence (AID 1099); details: higher = more signal;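 also: score merges 667nm spot fluorescence with signal to noise across triplicate slides; reference of the scale not given here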
[13] = small-molecule microarray binders of probe aCHRDL2, primary screen, biochemical, biotinylated probe, 635/667 nm fluorescence (AID 1100); details: higher = more signal
[14] = splicing luciferase reporter signal modulators, primary screen, spliceosome inhibition project, cell-based, HEK293, splice +/- reporter (AID 1101); details: luminescence, 24 h, higher = more signal, called active from +8 up or from −8 down;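 also: HEK293 cells carrying a splicing-competent luciferase reporter gene; test concentration not given here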
[15] = target: Fibroblast growth factor 10 (Homo sapiens) (UniProt O15520); experiment: FGF10 binders on small-molecule microarrays, primary screen, biochemical, small-molecule microarray, 635 nm fluorescence (AID 1102); details: FGF10 binding, fluorescence 635 nm, higher = more signal
[16] = test system: glycogen synthase kinase-3 (GSK3A per assay name; protocol says GSK3B); experiment: GSK3 binders on small-molecule microarrays, primary screen, biochemical, small-molecule microarray, 635 nm fluorescence, GSK3A (AID 1103); details: small-molecule microarray binding, fluorescence 635 nm; higher = more signal; also: the record names both GSK3A and GSK3B
[17] = target: Epidermal growth factor receptor (Homo sapiens) (UniProt P00533); experiment: EGFR binders on small-molecule microarrays, primary screen, biochemical, small-molecule microarray, 635 nm fluorescence (AID 1104); details: EGFR binding, higher = more signal;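 also: score merges 667 nm emission intensity with spot signal to noise over triplicate slides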
[18] = target: Follistatin-related protein 3 (Homo sapiens) (UniProt O95633); experiment: FSTL3 binders on small-molecule microarrays, primary screen, biochemical, small-molecule microarray, 635 nm fluorescence (AID 1105); details: FSTL3 binding, higher = more signal;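 also: score merges emission near 667 nm and signal to noise per printed spot across three slides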
[19] = target: Dickkopf-related protein 1 (Homo sapiens) (UniProt O94907); experiment: DKK1 binders on small-molecule microarrays, primary screen, biochemical, small-molecule microarray, 635 nm fluorescence scan (AID 1106); details: DKK1 binding, higher = more signal;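 also: score merges emission near 667 nm with signal to noise over three replicate slides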
[20] = test system: Inhibin beta A chain (activin A); experiment: INHBA (activin A) binders on microarrays, primary screen, biochemical, small-molecule microarray, 635 nm fluorescence scan (AID 1107); details: small-molecule microarray binding, higher = more signal;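 also: mouse activin A protein probed at 4.33 µg/mL on printed slides; score merges bound-protein fluorescence near 667 nm with spot signal-to-noise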

Sequence of Follistatin-related protein 3 (Homo sapiens) (O95633 whole entry, looked up): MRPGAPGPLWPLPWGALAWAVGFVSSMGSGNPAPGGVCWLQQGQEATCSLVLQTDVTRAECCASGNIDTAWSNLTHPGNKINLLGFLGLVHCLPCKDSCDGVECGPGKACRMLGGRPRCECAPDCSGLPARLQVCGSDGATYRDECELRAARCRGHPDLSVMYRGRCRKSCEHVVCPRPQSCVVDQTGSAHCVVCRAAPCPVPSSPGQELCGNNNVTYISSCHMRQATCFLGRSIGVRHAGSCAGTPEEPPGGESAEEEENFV
Sequence of Dickkopf-related protein 1 (Homo sapiens) (O94907 whole entry, looked up): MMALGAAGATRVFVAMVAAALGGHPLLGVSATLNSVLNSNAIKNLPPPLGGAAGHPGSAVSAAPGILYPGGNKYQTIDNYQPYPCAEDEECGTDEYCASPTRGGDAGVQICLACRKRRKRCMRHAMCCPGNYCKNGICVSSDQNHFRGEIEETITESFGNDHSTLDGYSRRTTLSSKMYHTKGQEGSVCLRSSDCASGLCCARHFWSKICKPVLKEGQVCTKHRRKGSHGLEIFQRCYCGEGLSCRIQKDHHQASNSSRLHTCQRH
Sequence of Neurogenic locus notch homolog protein 3 (Homo sapiens) (Q9UM47 whole entry, looked up): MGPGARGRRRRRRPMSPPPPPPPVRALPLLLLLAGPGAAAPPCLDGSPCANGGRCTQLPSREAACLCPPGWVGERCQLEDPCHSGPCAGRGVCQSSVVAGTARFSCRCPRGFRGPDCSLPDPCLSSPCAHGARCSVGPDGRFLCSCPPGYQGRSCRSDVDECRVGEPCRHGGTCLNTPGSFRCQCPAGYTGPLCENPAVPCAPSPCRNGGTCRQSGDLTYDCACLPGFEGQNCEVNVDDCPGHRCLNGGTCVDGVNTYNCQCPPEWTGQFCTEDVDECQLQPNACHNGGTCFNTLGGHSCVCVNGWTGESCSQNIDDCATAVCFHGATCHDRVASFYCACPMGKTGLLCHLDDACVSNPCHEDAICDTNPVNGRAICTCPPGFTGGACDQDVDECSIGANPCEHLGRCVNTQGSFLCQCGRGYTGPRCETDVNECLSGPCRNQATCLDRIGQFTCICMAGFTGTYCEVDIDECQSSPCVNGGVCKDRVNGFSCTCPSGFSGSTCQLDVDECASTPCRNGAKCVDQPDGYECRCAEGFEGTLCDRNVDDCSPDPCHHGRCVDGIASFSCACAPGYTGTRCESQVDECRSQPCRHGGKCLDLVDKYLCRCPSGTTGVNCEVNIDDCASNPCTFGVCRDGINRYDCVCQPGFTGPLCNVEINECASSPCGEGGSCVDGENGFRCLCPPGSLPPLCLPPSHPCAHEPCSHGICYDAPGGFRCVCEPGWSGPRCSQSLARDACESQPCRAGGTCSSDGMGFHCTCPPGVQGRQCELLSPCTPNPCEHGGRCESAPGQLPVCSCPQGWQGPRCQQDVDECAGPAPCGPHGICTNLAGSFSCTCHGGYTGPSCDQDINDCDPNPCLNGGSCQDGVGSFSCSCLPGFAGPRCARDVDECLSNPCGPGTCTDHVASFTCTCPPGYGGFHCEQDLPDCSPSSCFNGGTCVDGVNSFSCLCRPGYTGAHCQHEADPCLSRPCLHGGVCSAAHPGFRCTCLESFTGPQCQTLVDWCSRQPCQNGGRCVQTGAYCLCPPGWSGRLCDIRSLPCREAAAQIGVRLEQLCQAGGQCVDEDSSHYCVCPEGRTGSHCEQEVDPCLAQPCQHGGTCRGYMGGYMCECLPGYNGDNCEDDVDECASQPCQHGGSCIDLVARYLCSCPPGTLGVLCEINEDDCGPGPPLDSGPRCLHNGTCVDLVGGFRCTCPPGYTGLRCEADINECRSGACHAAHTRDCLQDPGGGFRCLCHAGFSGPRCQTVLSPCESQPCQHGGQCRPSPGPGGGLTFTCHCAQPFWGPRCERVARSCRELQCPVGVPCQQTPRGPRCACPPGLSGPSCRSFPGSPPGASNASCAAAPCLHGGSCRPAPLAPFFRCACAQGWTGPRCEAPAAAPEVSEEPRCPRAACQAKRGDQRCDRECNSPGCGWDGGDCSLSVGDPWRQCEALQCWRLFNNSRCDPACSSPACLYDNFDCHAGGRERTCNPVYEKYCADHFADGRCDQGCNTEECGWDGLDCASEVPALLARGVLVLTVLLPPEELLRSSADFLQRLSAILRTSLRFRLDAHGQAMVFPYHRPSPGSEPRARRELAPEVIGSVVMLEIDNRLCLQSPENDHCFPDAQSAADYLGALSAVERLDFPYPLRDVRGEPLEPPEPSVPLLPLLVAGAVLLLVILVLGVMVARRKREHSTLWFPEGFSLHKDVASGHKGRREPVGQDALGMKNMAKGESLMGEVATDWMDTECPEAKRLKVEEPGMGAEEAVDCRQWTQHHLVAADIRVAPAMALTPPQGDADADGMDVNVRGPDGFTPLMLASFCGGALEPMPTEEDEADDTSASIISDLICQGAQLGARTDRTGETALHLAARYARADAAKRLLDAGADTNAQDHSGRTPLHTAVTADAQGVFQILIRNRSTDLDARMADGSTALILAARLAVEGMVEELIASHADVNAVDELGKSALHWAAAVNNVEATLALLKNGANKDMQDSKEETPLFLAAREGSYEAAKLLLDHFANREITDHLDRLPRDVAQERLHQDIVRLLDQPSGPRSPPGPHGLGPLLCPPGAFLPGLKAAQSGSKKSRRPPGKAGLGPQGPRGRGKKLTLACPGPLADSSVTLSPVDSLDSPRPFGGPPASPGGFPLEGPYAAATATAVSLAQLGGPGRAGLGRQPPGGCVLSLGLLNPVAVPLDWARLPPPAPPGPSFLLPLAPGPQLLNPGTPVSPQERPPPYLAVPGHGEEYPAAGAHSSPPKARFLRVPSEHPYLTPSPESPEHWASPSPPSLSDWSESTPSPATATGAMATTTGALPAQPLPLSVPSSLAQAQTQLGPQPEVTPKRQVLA
Sequence of Fibroblast growth factor 10 (Homo sapiens) (O15520 whole entry, looked up): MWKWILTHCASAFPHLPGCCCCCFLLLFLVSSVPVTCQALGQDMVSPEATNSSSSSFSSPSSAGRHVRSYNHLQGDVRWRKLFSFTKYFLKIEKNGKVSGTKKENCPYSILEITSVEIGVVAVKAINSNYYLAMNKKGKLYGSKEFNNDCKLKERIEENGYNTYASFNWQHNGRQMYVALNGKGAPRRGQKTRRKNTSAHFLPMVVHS
Sequence of Torsin-1A-interacting protein 2 (Homo sapiens) (Q8NFQ8 whole entry, looked up): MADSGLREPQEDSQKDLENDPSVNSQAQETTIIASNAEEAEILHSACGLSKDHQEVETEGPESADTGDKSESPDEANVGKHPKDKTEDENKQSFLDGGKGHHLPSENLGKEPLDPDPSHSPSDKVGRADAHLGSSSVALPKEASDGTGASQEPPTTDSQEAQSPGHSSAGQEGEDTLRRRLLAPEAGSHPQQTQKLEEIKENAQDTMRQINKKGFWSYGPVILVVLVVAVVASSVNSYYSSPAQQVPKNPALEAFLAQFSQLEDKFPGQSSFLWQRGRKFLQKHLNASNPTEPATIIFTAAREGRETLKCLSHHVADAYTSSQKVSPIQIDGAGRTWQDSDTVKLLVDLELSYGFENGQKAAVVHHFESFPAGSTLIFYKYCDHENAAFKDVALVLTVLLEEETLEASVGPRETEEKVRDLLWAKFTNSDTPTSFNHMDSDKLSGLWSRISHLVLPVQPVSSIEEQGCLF
Sequence of Epidermal growth factor receptor (Homo sapiens) (P00533 whole entry, looked up): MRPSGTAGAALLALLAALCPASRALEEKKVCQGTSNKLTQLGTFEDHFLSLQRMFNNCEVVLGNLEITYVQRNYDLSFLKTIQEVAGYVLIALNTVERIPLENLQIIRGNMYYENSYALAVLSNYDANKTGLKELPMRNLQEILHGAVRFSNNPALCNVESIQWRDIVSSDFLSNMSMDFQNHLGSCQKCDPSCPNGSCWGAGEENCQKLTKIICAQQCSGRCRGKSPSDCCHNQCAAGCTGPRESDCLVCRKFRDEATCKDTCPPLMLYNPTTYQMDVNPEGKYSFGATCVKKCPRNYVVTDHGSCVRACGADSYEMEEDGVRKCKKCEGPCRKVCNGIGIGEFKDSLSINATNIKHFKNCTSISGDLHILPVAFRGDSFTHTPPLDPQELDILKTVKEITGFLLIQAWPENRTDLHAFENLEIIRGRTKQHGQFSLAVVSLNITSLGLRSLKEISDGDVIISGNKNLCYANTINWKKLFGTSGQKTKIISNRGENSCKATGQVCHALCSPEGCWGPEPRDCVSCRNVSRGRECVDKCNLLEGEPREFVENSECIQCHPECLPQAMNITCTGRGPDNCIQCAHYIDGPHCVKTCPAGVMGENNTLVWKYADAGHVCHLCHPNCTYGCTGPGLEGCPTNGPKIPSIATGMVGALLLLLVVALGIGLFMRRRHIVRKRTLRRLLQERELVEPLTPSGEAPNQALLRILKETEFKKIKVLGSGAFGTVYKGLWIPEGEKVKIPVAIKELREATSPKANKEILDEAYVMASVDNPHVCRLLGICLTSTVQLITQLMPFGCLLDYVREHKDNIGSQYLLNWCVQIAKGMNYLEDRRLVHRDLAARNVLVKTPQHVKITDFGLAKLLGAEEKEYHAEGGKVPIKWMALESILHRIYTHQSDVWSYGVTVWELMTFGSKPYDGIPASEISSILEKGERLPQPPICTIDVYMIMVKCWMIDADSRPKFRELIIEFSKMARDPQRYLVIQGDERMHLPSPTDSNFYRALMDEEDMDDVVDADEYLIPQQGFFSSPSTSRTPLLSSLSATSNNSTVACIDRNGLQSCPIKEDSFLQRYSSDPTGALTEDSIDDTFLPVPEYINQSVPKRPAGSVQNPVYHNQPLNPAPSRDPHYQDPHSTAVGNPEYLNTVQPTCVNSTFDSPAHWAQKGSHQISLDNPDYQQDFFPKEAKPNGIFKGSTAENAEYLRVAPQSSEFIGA

SMILES | composite z-score [1] | z-score [2] | z-score [3] | z-score [4] | composite z-score [5] | z-score [6] | composite z-score [7] | composite z-score [8] | composite z-score [9] | composite z-score [10] | composite z-score [11] | composite z-score [12] | composite z-score [13] | z-score [14] | composite z-score [15] | composite z-score [16] | composite z-score [17] | composite z-score [18] | composite z-score [19] | composite z-score [20]
[N-]=[N+]=NCc1ccccc1C[C@@]1(C(=O)NCC(O)CO)N=C(c2ccc(OCCCO)cc2)O[C@@H]1c1ccccc1CN=[N+]=[N-] (stereo not given in full) | 1.52 | -0.235 (inactive) | 0.648 (inactive) | 1.34 (inactive) | 3.68 | 0.526 (inactive) | 0.0942 | 0.875 | 0.474 | -0.197 | 1.71 | -0.0331 | 0.884 | 0.135 (inactive) | 1.33 | 0.712 | -0.747 | -0.203 | -0.643 | 0.688
C[C@]1(C(=O)NCc2ccccc2)c2ccccc2C(=O)N(Cc2ccc(OC(F)(F)F)cc2)[C@H]1c1ccc(CO)cc1 | -0.0073 | -0.913 (inactive) | -0.935 (inactive) | -0.67 (inactive) | 2.06 | 1.36 (inactive) | -0.0719 | 0.0824 | -0.184 | -0.0689 | 0.0162 | -0.098 | 0.663 | -0.557 (inactive) | 0.0259 | 0.0034 | -0.535 | 0.115 | -0.393 | 0.0615
C=CCNC(=O)[C@H]1[C@@H]2C(=O)O[C@@H](c3ccccc3)[C@@H](c3ccccc3)N2[C@@H](c2ccc(O)cc2)[C@]12C(=O)N(C(=O)OCCOC)c1ccc(C#CCCO)cc12 | 1.58 | 1.16 (inactive) | -0.47 (inactive) | 0.804 (inactive) | 2.97 | 1.07 (inactive) | -0.0916 | -0.176 | -0.15 | -0.0163 | 1.29 | 0.303 | 0.272 | 0.271 (inactive) | 1.18 | 0.713 | -0.248 | -0.0994 | -0.0705 | 0.681
COCCOC(=O)N1C(=O)[C@@]2(c3ccccc31)[C@H](C(=O)NC[C@H](O)c1ccccc1)[C@H]1C(=O)O[C@H](c3ccccc3)[C@H](c3ccccc3)N1[C@@H]2c1ccc(OCCO)cc1 | 1.54 | 1.98 (inactive) | 1.64 (inactive) | 6.18 (inactive) | 2.85 | 1.77 (inactive) | -0.066 | 1.81 | 1.04 | -0.023 | 1.38 | 0.0185 | -0.131 | -1.81 (inactive) | 1.08 | 1.27 | 1.13 | 1.51 | 1.01 | 0.955
NC(=O)NCC#Cc1ccc2c(c1)[C@]1(C(=O)N2)[C@H](C(=O)NC[C@H](O)c2ccccc2)[C@H]2C(=O)O[C@H](c3ccccc3)[C@H](c3ccccc3)N2[C@@H]1c1ccc(O)cc1 | 1.39 | 1.94 (inactive) | 1.06 (inactive) | 3.72 (inactive) | 2.9 | -0.412 (inactive) | 0.138 | 1.27 | 1.13 | 0.151 | 1.23 | 0.0166 | -0.249 | 0.37 (inactive) | 0.893 | 0.664 | 0.575 | 0.553 | 0.314 | 1.72
O=C1OCCC=C[C@H]2OC34C=CCN(c5ccc6ccccc6c5)C(=O)[C@H]3N(CCCCCO)C(=O)[C@@H]4C12 (stereo not given in full) | 0.737 | -0.748 (inactive) | -1.64 (inactive) | -0.8 (inactive) | 2.42 | 1.12 (inactive) | -0.0953 | -0.586 | -0.039 | -0.157 | 1.8 | 0.0672 | 0.597 | -0.606 (inactive) | -0.408 | -0.224 | -0.162 | -0.662 | -0.731 | 0.218
O=C1O[C@H](c2ccccc2)[C@H](c2ccccc2)N2[C@H]1[C@@H](C(=O)Nc1nc3ccccc3s1)[C@]1(C(=O)Nc3ccccc31)[C@H]2c1ccc(O)cc1 | 1.55 | 0.474 (inactive) | -0.0898 (inactive) | 0.677 (inactive) | 2.74 | 0.071 (inactive) | -0.23 | 1.24 | 1.15 | -0.0644 | 1.57 | -0.0334 | 0.126 | -0.449 (inactive) | 0.939 | 1.08 | 0.598 | 1.31 | 1.11 | 0.435
Cc1cc(C)c(C(O)C2C=CC3C(=O)N(c4ccccc4)C(=O)C3N2Nc2ccc(C#N)cc2)c(C)c1 (stereo not given) | 1.12 | 0.674 (inactive) | 0.788 (inactive) | 2.16 (inactive) | 3.52 | 0.111 (inactive) | 0.512 | -0.0482 | 1.05 | 0.0905 | 0.586 | 1.05 | 1.24 | 0.757 (inactive) | 1.27 | 1.22 | 0.283 | 1.22 | -0.0911 | 0.7
O=C(OCCF)C1=CCC(c2cccc(Cl)c2)O1 (stereo not given) | 0.581 | -3.17 (inactive) | -0.988 (inactive) | 2.82 (inactive) | 0.856 | -0.0288 (inactive) | -0.141 | 0.207 | 0.1 | -0.0121 | -0.229 | -0.0052 | -0.325 | -0.824 (inactive) | 0.0899 | 0.644 | 0.119 | 0.151 | -0.183 | 0.44
C=C(C(=O)CC[C@H](OC(C)=O)c1ccc(OCCO)cc1)C(C)C | 1.19 | -24.6 (active) | -20.5 (active) | -4.29 (inactive) | 0.739 | 2.11 (inactive) | -0.212 | 1.22 | 0.801 | -0.156 | -0.478 | -0.267 | -0.906 | -3.58 (inactive) | 1.37 | -0.479 | 0.982 | 0.876 | 2.01 | -0.0025
